High-throughput results: PubChem, SRMLSC
Rows were chosen to be rich in hits. Some 6.6% of all compounds tested hit in one or more screens of this group.
Spn PMK inh: blocks S. pneumoniae phosphomevalonate kinase; purified PMK, PK/LDH-coupled NADH absorbance 340 nm; inhibition, % at 10 µM; 65,000 tested, 0.49% active;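 active = top-ranked compounds by inhibition in the single 10 µM screen, taking a fixed number of the strongest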;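 also: 0% = full reaction with DMSO carrier and 100% = background rate without enzyme reaction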
Autofluor 339: intrinsic fluorescence of library compounds, ex339/em460 – biochemical, MLSMR library, data from DPM-DC assay, artefact control, profiling panel; compound autofluorescence, ex339/em460 nm, NADH buffer; hits give high values; 1 = no-compound wells, NADH background; fluorescence fold increase at 10 µM; 65,000 tested, 5.5% active; AID 709;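 active = at 10 µM, mean starting fluorescence two-fold or more over control wells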;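 also: signal is the first read of a kinetic run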
MK inhibit: inhibitors of Streptococcus pneumoniae mevalonate kinase | AID 555 | inhibition, % at 10 µM | purified MK, PK/LDH-coupled NADH absorbance 340 nm | 65,000 tested, 0.48% active;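 active = ranked among the strongest by inhibition in the single 10 µM screen, a fixed top-ranked set picked for dose follow-up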
Spn DPM-DC inh: inhibitors of Streptococcus pneumoniae diphosphomevalonate decarboxylase | purified DPM-DC, PK/LDH coupled NADH fluorescence | calls only at 10 µM | 65,000 tested, 0.49% active;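 active = the 320 compounds with the highest percent inhibition in the single-dose primary screen, excluding strongly autofluorescent ones, cut at about 32% in these data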;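 also: kinetic rate of NADH fluorescence loss reporting ADP formed by the decarboxylase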
NADH coupling: inhibition of NAD/NADH coupling enzymes, library profiling; IC50, µM (top dose mostly 10 µM), inactives show at the top dose inhibition; coupled PK/LDH NADH assays, four targets; AID 774; 65,000 tested, 0.02% active;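 active = single-dose screening hits from any of four coupled enzyme assays that gave an IC50 when retested across doses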;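 also: the DPM-DC format reads NADH fluorescence rather than 340 nm absorbance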
Active calls of the source: *; i = inactive; x = no result given; + = active, no number.

SMILES	Spn PMK inh	Autofluor 339	MK inhibit	Spn DPM-DC inh	NADH coupling
COc1cc(C(=O)N2CCCN(c3nc4cc(C)ccc4cc3C#N)CC2)cc(OC)c1OC	12.0	1.92	x	i	10.0%
COc1ccccc1NC(=O)N1CCN(c2ncccn2)CC1	1.0	1.08	5.0	i	2.0%
Cc1ccc2nc(-c3ccc(NC(=O)c4ccco4)cc3)[nH]c2c1	3.0	1.06	0.0	i	3.0%
CC1(C)Cc2c(C#N)c(NCCCO)nc(-c3ccccc3)c2CO1	6.0	2.09*	7.0	x	7.0%
COc1ccc(C2C=C(c3ccccc3)Nc3ncnn32)cc1 (stereo unspecified)	12.0	3.39*	7.0	x	6.0%
N#CC1=C(N)S[C@H](C(=O)C23CC4CC(CC(C4)C2)C3)[C@H]1c1ccncc1	11.0	1.04	3.0	i	3.0%
Cc1ccc2[nH]c(=O)c3cc(C(=O)N4CCN(C(=O)c5ccco5)CC4)sc3c2c1	8.0	2.03*	13.0	x	11.0%
N=c1c(C(=O)NCc2ccccc2)cc2c(=O)n3ccccc3nc2n1CCCN1CCOCC1	10.0	3.73*	3.0	x	7.0%
CCOC(=O)c1ccc(NC(=O)CN2C(=O)CSC2=O)cc1	15.0	1.09	7.0	i	10.0%
COc1ccccc1-c1cc(C(F)(F)F)nc(S(=O)(=O)CCCC(=O)N2CCOCC2)n1	3.0	1.4	2.0	i	8.0%
CC(=O)OC1=C(C#N)Cn2ccc3cccc1c32	5.0	3.86*	9.0	x	7.0%
CCn1cc(C2Nc3ccccc3C(=O)N2O)c(C)n1 (stereo unspecified)	12.0	1.21	7.0	i	3.0%
COc1cc(-c2nnc(SCC(=O)c3ccccc3)o2)cc(OC)c1OC	14.0	1.12	0.0	i	5.0%
COCC(=O)N(Cc1cc2cc(OC)ccc2[nH]c1=O)c1ccccc1	0.0	2.69*	8.0	i	3.0%
O=C(NCC(F)(F)F)Nc1ncccn1	10.0	1.05	16.0	i	9.0%
CC(=O)c1cc2cc(O)ccc2o1	11.0	4.37*	8.0	x	10.0%
CN(C)c1ccc(-c2nnn(CC(=O)N3c4ccccc4CCc4ccccc43)n2)cc1	0.0	2.61*	0.0	i	0.0%
CCOc1cccc(C(=O)Nc2cccc(-c3nnc(-c4ccccc4)o3)c2)c1	8.0	1.09	10.0	i	6.0%
CCCCn1c(NC(=O)c2ccccc2Cl)c(C#N)c2nc3ccccc3nc21	0.0	3.95*	9.0	x	5.0%
Cc1ccc(-c2nc3cc(N)ccc3o2)cc1	5.0	1.98	10.0	x	3.0%
CCN(CC)c1ccc2c(C)c(-c3ccc(N)cc3)c(=O)oc2c1	12.0	2.47*	1.0	x	6.0%
CCCc1cc(=O)oc2cc(C)cc(OCC(=O)O)c12	0.0	3.88*	4.0	x	2.0%
CC(NC(=O)c1ccnc(C(C)(C)C)c1)c1ccccc1 (stereo unspecified)	7.0	1.11	4.0	i	4.0%
COc1cc(NS(=O)(=O)c2ccc(C)cc2)ccc1-n1cnnn1	11.0	1.11	6.0	i	6.0%
C=CCNc1nc(N2CCCCC2)c(C#N)c2c1CN(Cc1ccccc1)CC2	0.0	1.4	10.0	i	6.0%
SMILES	Spn PMK inh	Autofluor 339	MK inhibit	Spn DPM-DC inh	NADH coupling
CC(C)OC(=O)c1c(F)c(F)c(N2CCOCC2)c(F)c1F	3.0	1.1	1.0	i	1.0%
CC(=O)C(C)Oc1ccc2c3c(c(=O)oc2c1C)CCCC3 (stereo unspecified)	5.0	3.83*	15.0	x	10.0%
CCSc1nc2n(n1)C(c1cccc(F)c1)C1=C(CCCC1=O)N2 (stereo unspecified)	0.0	2.58*	1.0	i	8.0%
O=C(CC1Oc2ccc(Cl)cc2NC1=O)NC1CCCCCC1 (stereo unspecified)	10.0	1.07	9.0	i	3.0%
O=c1c[n+]([O-])c2ccccc2n1OCc1ccccn1	0.0	1.18	0.0	i	1.0%
CCc1cc(=O)oc2cc(C)cc(OCc3nn[nH]n3)c12	11.0	3.83*	5.0	x	8.0%
O=C1NC(c2ccc3c(c2)OCO3)Nc2ccccc21 (stereo unspecified)	11.0	4.85*	6.0	x	9.0%
Cc1c(OC(=O)CNC(=O)OC(C)(C)C)ccc2c3c(c(=O)oc12)CCC3	3.0	3.87*	8.0	x	6.0%
O=C(COc1ccc2oc(-c3ccccc3)cc(=O)c2c1)NCc1ccco1	10.0	3.85*	5.0	x	8.0%
COc1nc(C)ccc1-c1noc(-c2ccco2)n1	7.0	1.15	8.0	i	8.0%
CCn1c2ccccc2c2cc(C3C(C#N)=C(N)OC4=C3C(=O)CC(C)(C)C4)ccc21 (stereo unspecified)	2.0	1.05	9.0	i	4.0%
CCCCc1cc(=O)oc2cc(C)cc(OC(C)C(=O)O)c12 (stereo unspecified)	9.0	2.98*	4.0	x	2.0%
Cc1c(NS(=O)(=O)c2ccc3[nH]c(=O)[nH]c3c2)c(=O)n(-c2ccccc2)n1C	0.0	1.11	0.0	i	0.0%
COC(=O)c1[nH]c2ccc(Cl)cc2c1NC(=O)CN1CCc2cc(OC)c(OC)cc2C1	6.0	1.46	8.0	i	6.0%
Cc1ccc2nc(N3CCN(C(=O)c4cccs4)CC3)c(C#N)cc2c1	11.0	2.44*	1.0	i	8.0%
Cc1cc(NCCN2CCOCC2)n2ncc(-c3ccc(Cl)cc3)c2n1	5.0	3.27*	14.0	x	10.0%
COc1ccc(OC)c(C2/C(=C(\O)c3c(C)nc4ccccn34)C(=O)C(=O)N2CCCN(C)C)c1 (stereo unspecified)	6.0	1.12	3.0	i	3.0%
O=c1[nH]c2cc3c(cc2cc1C(c1nnnn1Cc1ccccc1)N1CCN2CCCC2C1)OCCO3 (stereo unspecified)	0.0	4.66*	9.0	x	5.0%
CCC(=O)N1CCN(c2ccccc2NC(=O)COc2cc(C)ccc2C(C)C)CC1	11.0	1.07	7.0	i	6.0%
CCc1nnc(NC(=O)CN2CCOCC2)s1	4.0	1.11	5.0	i	3.0%
CCn1c2ccccc2c2cc(N)ccc21	14.0	2.9*	8.0	x	4.0%
CCn1nc(C(=O)O)c(=O)c2cc3c(cc21)OCO3	0.0	1.18	2.0	i	2.0%
COC(=O)c1[nH]c2ccc(C)cc2c1NC(=O)C(C)N1CCN(C2CCCCC2)CC1 (stereo unspecified)	8.0	3.5*	7.0	x	8.0%
CCOC(=O)c1ccccc1NCN1C(=O)CSC1=O	29.0*	2.2*	4.0	x	17.0%
Cc1cccc2cc(C#N)c(NCCNS(=O)(=O)c3ccc4c(c3)OCCO4)nc12	10.0	2.15*	4.0	i	8.0%
CSc1nc(N)c(C#N)c(-c2ccc(Cl)cc2)c1C#N	4.0	1.17	1.0	i	4.0%
CCc1nc2ccccc2n1Cc1cc(=O)n2cc(C)ccc2n1	16.0	3.43*	0.0	i	10.0%
COc1ccc(C(c2nnnn2CC2CCCO2)N2CCN(c3ccccc3)CC2)cc1 (stereo unspecified)	77.0*	1.29	66.0*	+	79.0%
O=C1c2ccccc2NC(c2ccccn2)N1c1ccc(Cl)cc1 (stereo unspecified)	14.0	4.83*	5.0	x	10.0%
